Measured values as given in PubChem BioAssay.
Values without a mark were called inactive. Activity calls are given as the source filed them. Cut-off read from the data, not from the text of the source, unless noted: active = inhibition above about 25%; inactive = the rest.

Key:
[1] = target: Nuclear receptor coactivator 1 (Homo sapiens) (UniProt Q15788); test: SRC1 coactivator transcriptional activity inhibitors, confirmation, cell-based, luminescence, quadruplicate (AID 588820;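 active = mean inhibition above 46.68%, the untreated control wells mean plus 3 SD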;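 note: 0% = DMSO wells and 100% = gossypol 36 µM treated wells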); conditions: HEK293 GAL4-SRC1 luciferase reporter, at 3.6 µM, active compounds read high
Chain of Nuclear receptor coactivator 1 (Homo sapiens) (Q15788 whole entry, looked up, the tested form may be a part): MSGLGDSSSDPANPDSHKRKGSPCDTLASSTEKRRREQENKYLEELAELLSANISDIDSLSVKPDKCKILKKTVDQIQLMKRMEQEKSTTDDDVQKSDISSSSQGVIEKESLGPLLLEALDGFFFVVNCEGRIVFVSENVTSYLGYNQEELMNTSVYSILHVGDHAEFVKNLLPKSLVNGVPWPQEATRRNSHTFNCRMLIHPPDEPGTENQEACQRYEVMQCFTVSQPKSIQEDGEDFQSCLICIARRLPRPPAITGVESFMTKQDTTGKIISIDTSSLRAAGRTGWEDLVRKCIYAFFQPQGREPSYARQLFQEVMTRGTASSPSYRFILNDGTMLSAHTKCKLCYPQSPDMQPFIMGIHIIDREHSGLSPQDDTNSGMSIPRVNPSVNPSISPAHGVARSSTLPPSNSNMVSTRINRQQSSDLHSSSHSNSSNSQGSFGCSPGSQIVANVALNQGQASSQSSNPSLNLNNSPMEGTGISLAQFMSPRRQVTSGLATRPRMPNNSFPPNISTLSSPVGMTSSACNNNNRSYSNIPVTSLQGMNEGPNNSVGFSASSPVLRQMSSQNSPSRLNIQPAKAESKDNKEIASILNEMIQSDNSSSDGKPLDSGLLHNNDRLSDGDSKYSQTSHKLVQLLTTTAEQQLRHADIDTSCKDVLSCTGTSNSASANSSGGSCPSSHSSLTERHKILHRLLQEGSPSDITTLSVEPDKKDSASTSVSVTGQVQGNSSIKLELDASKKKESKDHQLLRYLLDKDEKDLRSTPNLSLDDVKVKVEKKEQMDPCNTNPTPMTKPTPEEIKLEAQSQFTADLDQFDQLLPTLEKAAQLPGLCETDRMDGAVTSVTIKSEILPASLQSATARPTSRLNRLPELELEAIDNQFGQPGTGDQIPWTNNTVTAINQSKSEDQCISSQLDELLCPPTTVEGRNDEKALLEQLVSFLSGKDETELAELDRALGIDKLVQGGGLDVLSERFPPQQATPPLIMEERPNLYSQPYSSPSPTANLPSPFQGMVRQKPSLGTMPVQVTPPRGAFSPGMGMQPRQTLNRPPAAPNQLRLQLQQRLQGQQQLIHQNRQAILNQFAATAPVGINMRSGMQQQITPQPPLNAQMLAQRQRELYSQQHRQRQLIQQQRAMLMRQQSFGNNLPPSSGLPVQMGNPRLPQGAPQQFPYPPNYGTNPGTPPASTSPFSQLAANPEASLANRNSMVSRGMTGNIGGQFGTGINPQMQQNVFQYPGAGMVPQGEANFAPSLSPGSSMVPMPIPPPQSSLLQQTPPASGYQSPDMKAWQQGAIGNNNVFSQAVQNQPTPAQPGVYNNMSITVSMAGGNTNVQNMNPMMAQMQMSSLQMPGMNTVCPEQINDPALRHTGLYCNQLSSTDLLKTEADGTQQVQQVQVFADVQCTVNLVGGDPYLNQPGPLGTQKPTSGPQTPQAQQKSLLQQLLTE

[2] = VP16 transactivation inhibitors, counter-screen for SRC1 inhibitor project, cell-based, luminescence, high throughput (AID 588824); conditions: cell-based VP16 transactivation luciferase luminescence; at 3.6 µM; active compounds read high

SMILES	inhibition [1] [%]	inhibition [2]
O=C(NCc1cccc(C(F)(F)F)c1)c1csc([C@@H]2O[C@H](CO)[C@H](O)[C@H](O)[C@H]2O)n1	-9.94	-4.13%
COc1ccccc1/C=N/NC(=O)CN(C1=NS(=O)(=O)c2ccccc21)c1ccccc1	-2.78	0.92%
COc1ccccc1CNC(=O)C1CCCN(S(=O)(=O)c2cccc3nsnc23)C1 (centres undefined)	-23.4	-0.08%
O=C(c1ccc(Cl)c(Cl)c1)N1CCN(c2ccccn2)CC1	-12.5	7.01%
CCOC(=O)c1ccc2c(c1)n(CC)c(/C=C/N(C)c1ccccc1)[n+]2CC	29.7	62.3% (active)
Cc1c(C(=O)N/N=C/C(C)C)[nH]c2ccc([N+](=O)[O-])cc12	17.2	14.8%
CSc1ccc(CN2CCN(Cc3ccc([N+](=O)[O-])cc3)CC2)cc1	-10.7	26.8% (active)
COc1ccc(CCC(C)NCc2cc(OC)cc(OC)c2)cc1 (centres undefined)	-28.3	-6.4%
CC(C)=CCCC(C)CN1CCC(n2nccc2NC(=O)c2ccccc2)CC1 (centres undefined)	-6.47	-14.3%
CC(O)c1nc2cc([N+](=O)[O-])ccc2n1Cc1ccccc1 (centres undefined)	-1.46	-6.35%
CCOc1ccc(-c2nnc3ccc(SCC(=O)NCc4ccco4)nn23)cc1	-6.9	-3.63%
Cc1cc(C)n(-c2ccc(C(=O)Nc3ccc(S(=O)(=O)NCc4ccco4)cc3)cc2)n1	-5.13	24.2%
